Rows were chosen to be rich in hits. Some 19% of all compounds tested hit in one or more screens of this group.
KB-V1 MDR tox = qHTS assay for MDR1-selective chemotherapeutics: Primary screen using the drug-selected MDR subline cells KB-V1. KB-V1 MDR cells viability, CellTiter-Glo, 72 h. Potency, µM (titrated, usually from 46.1 µM), usual class: cytotoxic. actives 3.4% (n = 400,000). AID 1347076, 2019; further: nearly all actives have a fitted effect of over 60% in size
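Readout: CellTiter-Glo luminescence, 10 min after addition. Cells: KB-V1 MDR subline, 72 h at 37 degrees C with compound. Analysis: corrected, normalized data fitted to concentration-effect curves.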
HT1080NT lethal = qHTS for induction of synthetic lethality in tumor cells producing 2HG: qHTS for the HT-1080-NT fibrosarcoma cell line. Potency, µM (titrated, usually from 46.1 µM), inactives show at the highest dose activity, negative = less viability, most hits filed as cytotoxic. actives 1.6% (n = 360,000). HT-1080-NT fibrosarcoma viability, CellTiter-Glo ATP luminescence, 48 h. AID 686970, 2013;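 further: NT is the 2HG producing partner of a matched IDH1 knockdown line; 0% = DMSO-treated cells and -100% = media-only wells without cells; nearly all actives have a fitted effect of over 55% in size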
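Fibrosarcoma NT cells, 750 per well in 5% FBS RPMI, were exposed to compound for 48 hours. Viability: CellTiter-Glo luminescence.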
KB-3-1 cytotox = qHTS assay for MDR1-selective chemotherapeutics: Primary screen using the parental adenocarcinoma cell KB-3-1; KB-3-1 viability, CellTiter-Glo ATP luminescence, 72 h; Potency, µM (series often up to 46.1 µM), actives largely listed as cytotoxic; actives 1.4% (n = 400,000); AID 1347075, 2019; further: nearly all actives have a fitted effect of over 60% in size
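Using CellTiter-Glo luminescence, growth of non-resistant KB-3-1 adenocarcinoma cells is assessed 72 h after pin-tool compound addition at 37 °C. Normalized responses across the concentration series yield fitted curves.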
TDP1 cell noCPT = qHTS for Inhibitors of human tyrosyl-DNA phosphodiesterase 1 (TDP1): qHTS in cells in absence of CPT; Potency, µM (titrated, usually from 46.2 µM), inactives show at the top dose activity change, negative = growth inhibition, usual class: inhibitors; actives 15% (n = 420,000); DT40 Tdp1-/- hTDP1 cells, no CPT, ATP luminescence, 48 h; further: nearly all actives have a fitted effect of over 55% in size
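Readout: luminescence from CellTiter-Glo after 30 min in the dark at RT. Cells: DT40 Tdp1-/- with stable hTDP1, 400/well. Exposure: compounds alone, ≥48 hr, 37 °C.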
HT1080 IDH1KD tx = qHTS for induction of synthetic lethality in tumor cells producing 2HG: qHTS for the HT-1080-IDH1KD cell line; HT-1080 IDH1 knockdown viability, ATP luminescence, 48 h; Potency, µM (titrated, usually from 46.1 µM), for the others: at the highest dose activity, negative = toxicity, usual class: cytotoxic; actives 2% (n = 360,000); AID 686971, 2013;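 further: 0% = DMSO wells and -100% = cell-free medium wells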
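Knockdown cells (IDH1KD HT-1080) received compounds 2 h after plating at 750 cells/well and were kept 48 h at 37 °C in 5% FBS RPMI. A CellTiter-Glo luminescence read gave % activity for curve fitting.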
TDP1 cell CPT = qHTS for Inhibitors of human tyrosyl-DNA phosphodiesterase 1 (TDP1): qHTS in cells in presence of CPT; Potency, µM (top dose mostly 46.2 µM), for inactives: at the highest dose activity change, negative = growth inhibition, hits mostly inhibitors; AID 686979, 2013; actives 12% (n = 420,000); chicken DT40 Tdp1-/-;hTDP1 cells + 20 nM CPT, ATP luminescence, 48 h; further: nearly all actives have a fitted effect of over 55% in size
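Chicken DT40 Tdp1-/- cells stably complemented with human TDP1 were seeded at 400 cells/well in medium containing 20 nM camptothecin, exposed to pin-transferred compounds, and grown at 37 °C for at least 48 hr. Viability was read as ATP luminescence.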
Active calls of the source: *; i = inactive; ? = inconclusive; nt = no result given; [ ] = another dose, or the depositor's remark. The call rests on the fitted dose curve; in most records, active means well fitted curve in the direction sought with a large enough effect; inconclusive means small, poorly fitted or top-dose-only effect, or another doubt; inactive means no such curve, though single readings can be large; an effect the other way counts as inactive or inconclusive. Unless noted, on the % scale 0 is the no-effect control and ±100 the full control effect; potency means the concentration at half of the fitted maximal effect.

SMILES	KB-V1 MDR tox	HT1080NT lethal	KB-3-1 cytotox	TDP1 cell noCPT	HT1080 IDH1KD tx	TDP1 cell CPT
C=CCc1cccc(/C=N/NC(=O)c2ccccc2Br)c1O	i	?	?	?	?	?
O=C(Nc1ccc(N2CCN(C(=O)c3ccc(Cl)cc3)CC2)cc1)c1cc2ccccc2o1	i	8%	i	-19%	4%	?
COc1ccc(C2CC(=O)c3cc(-c4nc(-c5cccc([N+](=O)[O-])c5)cs4)c(=O)n(-c4ccc(C)c(C)c4)c3C2)cc1 (configuration not stated)	i	nt	i	0%	nt	10%
COc1ccccc1NC(=O)Cn1c(=O)n(-c2cccc(C(C)=O)c2)c(=O)c2c3c(sc21)CN(C(C)=O)CC3	i	nt	i	3%	nt	3%
CSc1cccc(NC(=S)N2CCC(c3ccccc3)C2)c1 (configuration not stated)	i	-24%	i	16µM*	-6%	-17%
O=C(Nc1ccc(F)cc1Cl)C1Cc2ccccc2N1C(=O)c1ccccc1 (configuration not stated)	i	nt	i	-22%	nt	-5%
CCOC(=O)Cn1c(=O)cc(C(F)(F)C(F)(F)F)c2c(C)nn(CC)c21	nt	nt	nt	?	nt	-29%
CCC(=O)Oc1c(C(=O)CC)cc2c(C)cc(=O)oc2c1C	16µM*	-5%	i	?	-6%	?
CN(CCc1ccccc1)c1cc2c(c3c1ccn3C)C1CCC2C1 (configuration not stated)	i	-18%	i	?	-22%	16µM*
Cc1ncc(C)c2c([N+](=O)[O-])cccc12	i	12%	i	23µM*	5%	-8%
COCCn1c(=NC(=O)c2ccc(S(=O)(=O)N3CCOCC3)cc2)sc2cc(S(N)(=O)=O)ccc21	i	-17%	i	?	-23%	?
Cc1ccc(S(=O)(=O)N2C3CCCCC3O[C@H]2CC(=O)Oc2ccccc2)cc1 (some centres not stated)	i	6%	i	-30%	-1%	?
COC(=O)C1=C(C(=O)OC)[C@@H]2N(C)c3ccccc3[C@@]23C[C@@H](CO)N=C3N1	i	-2%	i	5%	8%	3%
C=CCNC(=S)N/N=C/c1ccc(OCc2ccccc2Cl)cc1	i	3.2µM*	i	-27%	3.2µM*	?
N#C/C(=C(/O)c1ccc([N+](=O)[O-])s1)c1nc2ccccc2[nH]1	i	?	?	1µM*	?	-87%
Cc1cc(OCCCCCNCCO)ccc1Cl	i	2%[9.24 µM]	?	16µM*	?	15µM*
CC(Oc1ccccc1)C(=O)Nc1cc(Cl)ccc1-n1cncn1 (configuration not stated)	i	-2%	i	-13%	0%	?
Cn1c2ccccc2c2nnc(SCCN3CCOCC3)nc21	i	-2%	i	-18%	-3%	?
O=C(NC1CCCCC1)C1c2ccccc2C(=O)N1Cc1ccc2c(c1)OCO2 (configuration not stated)	?	6%	i	1%	1%	-2%
CC(=O)Nc1ccc(C=CC=Cc2cccc([N+](=O)[O-])c2)cc1	21µM*	-2%	i	?	-30%	29µM*
CCn1c(/C=C/N(C(C)=O)c2ccccc2)[n+](CC)c2ccc(Cl)cc21	i	10%	i	15µM*	5%	16µM*
C[C@@H](C(=O)N=c1sc2ccccc2n1C)N1C(=O)C2CC=CCC2C1=O (some centres not stated)	i	-2%	i	?	-18%	-22%
O=C(O)CCCCCN1C(=O)/C(=C\c2ccncc2)SC1=S	?	8%	?	23µM*	12%	23µM*
Cc1cc(C)c(C)c(S(=O)(=O)N2CCC(C(=O)N3CC(C)CC(C)C3)CC2)c1C (configuration not stated)	?	-2%	i	26µM*	-10%	18µM*
O=[N+]([O-])c1c(NCCCO)cc(N2CCCCCC2)c2nonc12	i	-12%	i	?	-2%	-17%
SMILES	KB-V1 MDR tox	HT1080NT lethal	KB-3-1 cytotox	TDP1 cell noCPT	HT1080 IDH1KD tx	TDP1 cell CPT
CNC(=O)C[C@H]1C(=O)N(c2ccc(Br)cc2)C[C@@H]1C	i	0%	i	-18%	1%	-8%
O=C(CNC(=O)c1ccccc1F)NCc1cccnc1	?	14%	i	6%	13%	2%
CC(NC(=O)C12CC3CC(CC(C3)C1)C2)C(=O)N/N=C/C1=C(N2CCOCC2)C(=C\c2cccc([N+](=O)[O-])c2)/CC1 (configuration not stated)	i	-4%	i	12µM*	14%	?
O=C(Nc1nnc(-c2cc(Cl)ccc2Cl)o1)c1ccc2c(c1)OCCO2	nt	nt	nt	16µM*	nt	?
COc1ccc(-c2cc(C(=O)N3CCN(c4ccccc4)CC3)no2)cc1OC	i	2%	i	?	10%	-29%
Cc1ccc(S(=O)(=O)N(C)C[C@H]2Oc3ncc(-c4ccccc4)cc3C(=O)N([C@@H](C)CO)C[C@@H]2C)cc1	?	3%	i	13µM*	-1%	?
CCOC(=O)c1cnc2c(cnn2C)c1NCCC(O)C(F)(F)F (configuration not stated)	6.5µM*	4%	i	-16%	-14%	?
Cc1sc2ncnc(N3CCN(c4ncccn4)CC3)c2c1C	?	-23%	i	?	-27%	23µM*
O=S(=O)(c1ccccc1)N1CCC(O)(CSc2ccc(F)cc2)CC1	?	-10%	?	?	18µM*	?
COC(=O)CN(c1ccccc1[N+](=O)[O-])S(=O)(=O)c1ccccc1	i	-1%	i	3%	-1%	15%
CC(C)C(NC(=O)c1ccccc1)C(=O)OCn1nnc2ccccc2c1=O (configuration not stated)	i	-2%[9.24 µM]	i	-18%	1%	-24%
Cc1ccc(OCCSc2nc3ccccc3n2CCC(=O)O)c(C(C)C)c1	?	-1%	i	?	-2%	1%
CCOC(=O)C(=O)N(C)c1c(CC)nc2c(OCc3ccc(Cl)cc3)cccn12	i	-2%	i	?	0%	?

Bioassay records from PubChem.
